This note sets out measurements from PubChem BioAssay AID504523 (Broad Institute, 2011).

In all, about 340,000 compounds went through this assay and about 490 (0.14%) were called active. Shown is part of a subset that was picked to be rich in actives. Unmarked numbers belong to inactive results. No stated cut-off is given here; in the data, active means inhibition above about 12%; inconclusive means no clear call, values can overlap the other calls; inactive means below about 7.3%.

Sequence of Kelch-like ECH-associated protein 1 (Homo sapiens) (Q14145 whole entry, looked up, the tested form may be a part): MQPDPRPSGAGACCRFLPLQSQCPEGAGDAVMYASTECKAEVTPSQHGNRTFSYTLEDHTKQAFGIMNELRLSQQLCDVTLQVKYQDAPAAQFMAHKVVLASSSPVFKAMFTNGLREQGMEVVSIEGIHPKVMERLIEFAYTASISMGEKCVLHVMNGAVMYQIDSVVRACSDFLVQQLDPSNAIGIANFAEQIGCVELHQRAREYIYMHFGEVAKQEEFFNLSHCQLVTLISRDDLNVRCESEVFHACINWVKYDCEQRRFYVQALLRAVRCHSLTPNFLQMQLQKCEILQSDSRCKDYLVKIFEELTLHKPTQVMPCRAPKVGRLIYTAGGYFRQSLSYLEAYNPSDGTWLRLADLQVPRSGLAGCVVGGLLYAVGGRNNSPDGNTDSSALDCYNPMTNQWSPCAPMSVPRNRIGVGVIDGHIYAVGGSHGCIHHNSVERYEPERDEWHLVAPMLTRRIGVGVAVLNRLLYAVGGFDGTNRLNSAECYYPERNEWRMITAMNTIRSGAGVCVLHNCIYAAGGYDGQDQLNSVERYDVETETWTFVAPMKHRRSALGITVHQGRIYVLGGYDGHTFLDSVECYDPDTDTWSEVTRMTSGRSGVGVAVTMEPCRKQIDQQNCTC

The test addresses Kelch-like ECH-associated protein 1 (Homo sapiens) (UniProt Q14145). The test is described as follows: disruptors of Keap1 binding to Nrf2 – biochemical, fluorescence polarization, single point, primary screen (AID 504523).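 Further: human Keap1 Kelch domain with fluorescein labeled Nrf2 9mer peptide probe; 0% = neutral control wells and 100% = peptide positive control.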 The note with it: Keap1 Kelch-Nrf2 peptide fluorescence polarization, 1536-well; at 9.4 µM; stronger effect = higher value. In general terms: Fluorescence polarisation rises when a labelled molecule tumbles more slowly, as on binding a larger partner.
A word on the inhibition: it is the drop in the measured response relative to a control, in per cent. Turning to `Cc1ccc(Nc2cc(C)nc3c(C)ccc([N+](=O)[O-])c23)cc1`, the inhibition was -0.384%.

For the compound `CCN(CC)CCCC(C)n1c2nc(=O)[nH]c(=O)c-2nc2cc(Cl)ccc21` (centres undefined), the inhibition is 152% (active).

Regarding `COc1ccc(NS(=O)(=O)c2cc(NC(=O)CC(=O)c3ccc([N+](=O)[O-])cc3)ccc2C)cc1`, the inhibition is -4.68%.

Turning to `C=CCn1c(SCc2cccc(F)c2)nc2cc(C(=O)N3CCC(C(N)=O)CC3)ccc2c1=O`, the inhibition was -4.14%.

With `NC(=O)c1ccccc1N=Cc1ccc2ccccc2c1`, the inhibition was -5.11%.

As for `CC(C)(C)N(Cc1ccccc1)C(=O)COC(=O)CCc1c[nH]c2ccccc12`, the inhibition is -5.52%.

Consider `CC(C)=N/N=C1/NC(=O)C(Cc2ccccc2)S1` (centres undefined), for which the inhibition is -5.03%.

As to `CCCCNC(=O)C1CCCN(S(=O)(=O)c2ccc(S(=O)(=O)NCC(C)C)cc2)C1` (centres undefined), the inhibition is -0.397%.

In the case of `Cc1ccc(NC(=O)CSc2sc3c(O)cc(=O)[nH]c3c2C#N)cc1C`, the inhibition is -7.74%.

As to `O=S1(=O)CC/C(=N\Nc2ccc(F)cc2)c2ccsc21`, the inhibition is 3.88%.

Take `Cc1nc(CN(C)C(=O)CC2C(=O)NCCN2Cc2ccc(F)cc2)cs1` (centres undefined): the inhibition is -0.6%.

As to `C/C(=N/NC(=S)Nc1ccccc1)c1ccc2c(c1)OCO2`, the inhibition was -4.81%.

In the case of `COc1ccc(Cl)cc1NC(=O)CN(C)C(=O)c1ccc2n[nH]nc2c1`, the inhibition is 0.863%.

Consider `CC(=O)Oc1ccc(C(C)=O)c2c1OCCO2`, for which the inhibition is -3%.

Turning to `COC(=O)c1ccc(-c2noc(CN(Cc3ccccn3)CC3CCCO3)n2)cc1` (centres undefined), the inhibition is -1.93%.

`O=C1CC(c2ccccc2)C(c2ccccc2)=NN1` (centres undefined): the inhibition is -8.87%.

On to `O=S(=O)(c1ccc(Br)cc1)c1nc(-c2ccccc2)oc1N1CCOCC1`, for which the inhibition was -9.08%.

For `CC1(C)CC(=O)C(C2=NC(C)(C)Cc3ccccc32)=C(O)C1`, the inhibition was -1.79%.

For `O=C(NNc1c2ccccc2nc2ccccc12)c1cc2ccccc2cc1O`, the inhibition is -0.162%.

As for `COc1ccc(C2C(C#N)=C(N)Oc3cc(N)ccc32)cc1OC` (centres undefined), the inhibition is -3.33%.

`O=C(O)CC(c1ccccc1)n1cnnn1` (centres undefined): the inhibition is -4.84%.

Consider `Nc1ccc2nc3c(=O)[nH]c(=S)[nH]c3nc2c1`, for which the inhibition was 39% (active).

Take `COc1ccccc1CCNC(=O)CN1C(=O)NC2(CCCC2)C1=O`: the inhibition is -5.6%.

Consider `CC1(C)CC(=O)C(N=Nc2c(F)cccc2F)=C(O)C1`, for which the inhibition is 37.8% (active).

Regarding `CN1c2ccc([N+](=O)[O-])cc2C(C)(C)C12C=Cc1cc(C(=O)O)ccc1O2` (centres undefined), the inhibition was 4.39%.

For `CCN1CC=C2C(C#N)=C(N)C(C#N)(C#N)[C@H](c3ccoc3)[C@H]2C1`, the inhibition is 26.5% (active).

With `Cn1c(=O)c2c(SCC(=O)N3CCOCC3)nc(C3CC3)nc2n(C)c1=O`, the inhibition is -7.01%.

In the case of `COc1ccccc1C(=O)NCCn1cc(SCC(=O)NCc2ccco2)c2ccccc21`, the inhibition was -4.2%.

For the compound `O=C(CCc1ccccc1)NNc1ccc(F)cc1`, the inhibition is 12.6% (active).

`O=C1Nc2ccc([N+](=O)[O-])cc2C1=Nc1cccc(CO)c1`: the inhibition is 2.07%.

Take `CC1=NNC(=O)C1CC(=O)N/N=C/c1ccncc1` (centres undefined): the inhibition was 2.78%.

On to `Cc1ccc(-n2c(CNc3ccc(F)cc3)nnc2SCC(=O)N2CCOCC2)cc1`, for which the inhibition was -5.07%.

Regarding `CCN(CC)Cc1c(C(=O)N/N=C/c2cccc(OCc3ccc(F)cc3)c2)nnn1-c1nonc1N`, the inhibition was 2.94%.

For `Clc1ccc2c(c1)C1=C(C(c3ccncc3)O2)C(c2ccc(Br)cc2)n2ncnc2N1` (centres undefined), the inhibition is -2.67%.

`Cc1cc(=O)oc(C)c1C(=O)NC1CC(C)(C)NC(C)(C)C1`: the inhibition was -0.963%.

For `COc1ccc(OC)c(S(=O)(=O)Nc2ccccc2F)c1`, the inhibition was -3.36%.

As to `Brc1ccc(C2=CC(c3ccco3)n3ncnc3N2)cc1` (centres undefined), the inhibition is 36.1% (active).

With `COc1ccc(C2NC(=O)C(=O)/C2=C(\O)c2ccc(Cl)cc2)cc1OC` (centres undefined), the inhibition was -0.168%.

Consider `Cc1nc(SCC(=O)NC2CCCCC2C)c(C#N)c(C)c1C` (centres undefined), for which the inhibition is -1.86%.

As to `CN(CC(=O)Nc1ccc(C(N)=O)cc1)S(=O)(=O)c1ccc2c(c1)OCCO2`, the inhibition was -4.93%.

Turning to `Cc1ccc(Nc2nc(CSc3nnc(-c4ccncc4)n3-c3ccccc3C)cs2)cc1`, the inhibition was -6.12%.

Take `COc1ccc(S(=O)(=O)n2nc(C)c(S(=O)(=O)N3CCOCC3)c2C)cc1`: the inhibition was -1.09%.

Turning to `O=S(=O)(c1cccs1)N1CCN(CCOc2ccccc2)CC1`, the inhibition was -5.25%.

For the compound `COC(=O)/C=C\C(=O)Nc1cccc([N+](=O)[O-])c1`, the inhibition was 8.41%.

`O=C1C(=O)N(CCN2CCOCC2)C(c2ccccn2)/C1=C(/O)c1ccc(Cl)cc1` (centres undefined): the inhibition is -6.66%.

For the compound `Cc1cccc(N=Nc2c(O)[nH]c3ccc(F)cc23)c1`, the inhibition is 0.392%.

For `CCSc1nc(C)c(CCOc2cccc(C)c2)c(=O)[nH]1`, the inhibition is 1.88%.

Consider `CCCc1nc(-c2cc3cc(C)ccc3[nH]c2=O)no1`, for which the inhibition is 0.406%.

Turning to `O=C(C1=C[C@H](c2coc3ccccc3c2=O)C[C@H](OCc2ccc(CO)cc2)O1)N1CCN(Cc2ccccc2)CC1`, the inhibition was -4.23%.

Turning to `COc1ccc(NC(=O)CN(C)C(=O)c2n[nH]c3ccccc23)cc1`, the inhibition is 0.904%.

For `CC(=O)c1cc(C#N)c(SCC(=O)Nc2nccs2)nc1C`, the inhibition is -4.52%.

Take `O=C1CCCCC1Sc1ccc(Cl)cc1[N+](=O)[O-]` (centres undefined): the inhibition is 1.45%.

Take `CC(=O)NS(=O)(=O)c1ccc2c(c1)Cc1cc(S(=O)(=O)NC(C)=O)ccc1-2`: the inhibition is -4.15%.

As for `COc1ccc(C2c3ccc(O)cc3Oc3ncn(CCCO)c(=N)c32)cc1OC` (centres undefined), the inhibition is 28.8% (active).

`COc1ccccc1NC(=O)CSc1nnc(Cn2nnc(-c3ccccc3)n2)n1-c1ccccc1`: the inhibition was 0.652%.

Turning to `O=C(c1c(F)cccc1Cl)N1CCN(S(=O)(=O)c2ccc3c(c2)OCCCO3)CC1`, the inhibition was -0.841%.

Regarding `COc1ccc(-c2nonc2NC(=O)c2oc3ccc(F)cc3c2C)cc1OC`, the inhibition was 4.52%.

Turning to `CCC(C)(C)c1ccc(Oc2ccc(NC(=O)COC(=O)C3=COCCO3)cc2)cc1`, the inhibition is 1.96%.

Take `CCN(CC)CCN1C(=O)C2C(C(=O)Nc3ccc(Br)cc3)C3C=CC2(O3)C1C(=O)NC1CCCCC1` (centres undefined): the inhibition is -0.939%.
